Measurements from PubChem BioAssay (Tox21).
Where “and” joins values, the source holds several entries; their conditions need not be identical. Equal entries are not always repeated. Inconclusive results are not listed. A call without a number means that no potency is given here. A structure can be active in one record and inactive in another. Calls of active or inactive are those of the source. Unless noted, calls come from the whole dose curve; as a rule, active = well fitted curve in the direction sought with a large enough effect in the repeat runs; inconclusive = weak or mixed curves; inactive = no such curve, though single readings can be large; an effect the other way counts as inactive or inconclusive.

What was measured:
[1] = molecular target: Retinoic acid receptor RXR-alpha (Homo sapiens) (UniProt P19793); assay: qHTS assay to identify small molecule agonists of the RXR signaling pathway (AID 1159527; calls by dose curve; note: nearly all actives have a fitted effect of over 35% in size)
Retinoic acid receptor RXR-alpha (Homo sapiens), sequence (P19793 whole entry, looked up): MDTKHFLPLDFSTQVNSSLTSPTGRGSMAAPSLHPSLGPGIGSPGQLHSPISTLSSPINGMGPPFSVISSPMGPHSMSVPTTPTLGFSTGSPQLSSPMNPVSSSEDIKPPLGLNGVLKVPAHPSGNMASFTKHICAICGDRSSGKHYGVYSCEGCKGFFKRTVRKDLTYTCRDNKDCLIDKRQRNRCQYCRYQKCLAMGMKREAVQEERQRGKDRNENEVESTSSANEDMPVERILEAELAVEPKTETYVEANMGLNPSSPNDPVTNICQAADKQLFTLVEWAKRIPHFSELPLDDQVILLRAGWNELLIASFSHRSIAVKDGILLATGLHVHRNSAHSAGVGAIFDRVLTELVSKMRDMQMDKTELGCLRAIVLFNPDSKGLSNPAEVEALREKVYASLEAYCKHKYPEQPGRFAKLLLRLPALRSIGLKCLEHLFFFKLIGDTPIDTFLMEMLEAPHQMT
Method in brief: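 Cells plated at 2,000/well, rested 5 hr at 37 C, pin-dosed with DMSO compound solutions, incubated 16 hr, then loaded with B/G FRET substrate for 2 hr at RT before dual-emission fluorescence reading.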

[2] = qHTS assay to identify small molecule agonists of the RXR signaling pathway - cell viability counter screen (AID 1159529);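 note: HEK 293T cells carrying an RXR-alpha UAS beta-lactamase reporter; series mostly up to about 77 µM; nearly all actives have a fitted effect of over 50% in size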
Method in brief: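 Steps: seed RXR-alpha-UAS-bla HEK 293T cells in assay medium containing 2% charcoal-stripped FBS; incubate 5 hr; add compounds in DMSO; incubate 16 hr at 37 C; after the bla read, add CellTiter-Glo and read luminescence at 30 min.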

[3] = qHTS assay to identify small molecule antagonists of the retinoid acid receptor (RAR) signaling pathway - cell viability counter screen (AID 1159551); note: nearly all actives have a fitted effect of over 35% in size
Method in brief: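 In this counter screen, the RARE-luciferase line C3RL4 was exposed for 6 h at 37 C and 5% CO2 to compounds with retinol at 1 uM final. Cellular ATP, read by luminescence, served as the viability measure.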

[4] = qHTS assay to identify small molecule antagonists of the retinoic acid receptor (RAR) signaling pathway (AID 1159552; note: nearly all actives have a fitted effect of over 50% in size; note: potency is the fitted concentration of half-maximal effect)
Method in brief: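 Retinol at 1 uM final stimulated RARE-luciferase expression in C3RL4 cells exposed to test compounds for 6 hr at 37 C. Reduced luminescence, read 30 min after detection reagent, indicated pathway antagonism.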

[5] = qHTS assay to identify small molecule agonists of the retinoic acid receptor (RAR) signaling pathway (AID 1159553); note: potency is the fitted concentration of half-maximal effect
Method in brief: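 In this cell-based screen, 1,000 C3RL4 cells per well were cultured overnight, dosed with test chemicals in DMSO for 6 hr, and assessed for RARE luciferase luminescence.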

[6] = qHTS assay to identify small molecule antagonists of the estrogen related receptor (ERR) signaling pathway from Tox21 library - cell viability counter screen (AID 1224834); note: nearly all actives have a fitted effect of over 30% in size; note: potency is the fitted concentration of half-maximal effect
Method in brief: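 Counter screen run in ERR cells (2,000 cells/well): cells pre-incubated 6 h, then treated with compounds for 17.5 h at 37 C. Fluorescence was read 30 min after CellTiter-Fluor addition.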

[7] = molecular target: Luciferin 4-monooxygenase (Photinus pyralis) (UniProt P08659); assay: qHTS assay to identify small molecule inhibitors of firefly luciferase (AID 1224835); note: nearly all actives have a fitted effect of over 25% in size; note: potency is the fitted concentration of half-maximal effect
Luciferin 4-monooxygenase (Photinus pyralis), sequence (P08659 whole entry, looked up): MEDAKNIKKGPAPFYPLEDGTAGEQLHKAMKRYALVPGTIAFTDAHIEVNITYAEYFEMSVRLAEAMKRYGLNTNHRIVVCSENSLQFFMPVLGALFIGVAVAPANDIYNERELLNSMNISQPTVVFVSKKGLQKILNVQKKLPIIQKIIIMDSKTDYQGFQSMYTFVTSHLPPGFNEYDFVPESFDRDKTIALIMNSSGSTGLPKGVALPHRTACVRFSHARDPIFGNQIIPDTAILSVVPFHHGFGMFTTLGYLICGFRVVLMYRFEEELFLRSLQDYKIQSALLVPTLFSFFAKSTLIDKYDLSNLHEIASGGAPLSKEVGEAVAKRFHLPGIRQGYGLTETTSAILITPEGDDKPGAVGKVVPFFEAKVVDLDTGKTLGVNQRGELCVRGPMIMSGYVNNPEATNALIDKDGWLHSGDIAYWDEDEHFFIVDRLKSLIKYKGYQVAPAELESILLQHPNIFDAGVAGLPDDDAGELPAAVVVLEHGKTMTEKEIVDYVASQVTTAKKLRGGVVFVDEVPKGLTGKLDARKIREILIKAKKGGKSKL
Method in brief: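 Biochemical qHTS: compounds run as interplate titrations against purified firefly enzyme, with D-luciferin and ATP each at its KM concentration. Light output recorded by CCD imaging.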

[8] = qHTS assay to identify small molecule agonists of the constitutive androstane receptor (CAR) signaling pathway - cell viability counter screen (AID 1224836); note: nearly all actives have a fitted effect of over 45% in size; note: potency is the fitted concentration of half-maximal effect
Method in brief: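 Cells were seeded and incubated 4 hrs. Compounds were added across 15 concentrations together with PK11195 at 0.75 uM final. Plates were incubated 23 hrs at 37 C. CellTiter-Fluor was added and fluorescence measured.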

[9] = qHTS assay to identify small molecule antagonists of the constitutive androstane receptor (CAR) signaling pathway - cell viability counter screen (AID 1224837); note: series mostly up to about 92 µM; nearly all actives have a fitted effect of over 45% in size
Method in brief: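 CITCO at 50 nM final was added alongside compounds (15 concentrations) to double-stable hCAR/CYP2B6-2.2kb HepG2 cells. Following 23 hr at 37 C, cell viability was quantified by CellTiter-Fluor fluorescence intensity.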

[10] = qHTS assay to identify small molecule antagonists of the estrogen related receptor signaling pathway with the pleiotropic PPARgamma coactivator (PGC) from Tox21 10K library - cell viability counter screen (AID 1224840; active = well fitted cell-killing curve with a large enough effect in the repeat runs, not every such curve was filed as active; note: nearly all actives have a fitted effect of over 40% in size)
Method in brief: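 Readout: fluorescence intensity from CellTiter-Fluor after 30 min at 37 C/5% CO2. Preceded by 17.5 h treatment of PGC/ERR cells with DMSO-dissolved compounds, added 6 h post-seeding.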

[11] = molecular target: Nuclear receptor subfamily 1 group I member 3 (Homo sapiens) (UniProt Q14994); assay: qHTS assay to identify small molecule antagonists of the constitutive androstane receptor (CAR) signaling pathway (AID 1224838); note: nearly all actives have a fitted effect of over 40% in size; note: potency is the fitted concentration of half-maximal effect
Nuclear receptor subfamily 1 group I member 3 (Homo sapiens), sequence (Q14994 whole entry, looked up): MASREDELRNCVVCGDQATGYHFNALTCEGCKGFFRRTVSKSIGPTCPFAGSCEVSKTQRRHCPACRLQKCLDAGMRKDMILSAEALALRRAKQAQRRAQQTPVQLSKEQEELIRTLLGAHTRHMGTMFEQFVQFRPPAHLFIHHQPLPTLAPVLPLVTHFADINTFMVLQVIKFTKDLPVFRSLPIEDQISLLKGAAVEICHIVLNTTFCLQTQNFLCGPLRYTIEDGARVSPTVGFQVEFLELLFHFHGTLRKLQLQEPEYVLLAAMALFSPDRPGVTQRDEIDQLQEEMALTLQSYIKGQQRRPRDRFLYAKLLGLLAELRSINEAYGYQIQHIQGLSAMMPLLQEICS
Method in brief: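 Inhibition of CITCO-driven (50 nM final) CYP2B6 reporter expression is measured in HepG2 cells stably carrying hCAR. Fifteen compound concentrations are applied for 24 h at 37 C, followed by luciferase luminescence.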

[12] = molecular target: Nuclear receptor subfamily 1 group I member 3 (Homo sapiens) (UniProt Q14994); assay: qHTS assay to identify small molecule agonists of the constitutive androstane receptor (CAR) signaling pathway (AID 1224839); note: nearly all actives have a fitted effect of over 15% in size; note: potency is the fitted concentration of half-maximal effect
Method in brief: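 Cells were plated and incubated 4 hrs, then dosed with compounds at 15 concentrations. PK11195 was added to 0.75 uM final. After 24 hrs at 37 C, luciferase luminescence was measured.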

[13] = qHTS assay to identify small molecule antagonists of the estrogen related receptor signaling pathway with the pleiotropic PPARgamma coactivator (PGC) from Tox21 10K library (AID 1224841; call rule not given here; note: series mostly up to about 92 µM; actives are mostly falling curves and most rising ones were filed inactive; nearly all actives have a fitted effect of over 50% in size)
Method in brief: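 One-Glo luminescence, measured after half an hour at room temperature, quantified reporter output of PGC/ERR cells. These had been plated at 2,000 per well, incubated 6 h, dosed with compounds in DMSO, then kept 18 h at 37 C.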

[14] = qHTS assay to identify small molecule agonists of the estrogen related receptor signaling pathway with the pleiotropic PPARgamma coactivator (PGC) from Tox21 10K library (AID 1224842); note: nearly all actives have a fitted effect of over 15% in size; note: potency is the fitted concentration of half-maximal effect
Method in brief: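 PGC/ERR reporter cell line, 2,000 cells per well, incubated 6 h at 37 C before 23 nL compound in DMSO was added. After 18 h at 37 C, One-Glo luminescence read following 30 min at room temperature.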

[15] = qHTS assay to identify small molecule agonists of the estrogen related receptor (ERR) signaling pathway (AID 1224820)
Method in brief: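 Following a 6 h settling period, 2,000 ERR cells per well receive DMSO-dissolved compounds by pin tool and incubate 18 h at 37 C; agonist activity is scored from One-Glo luminescence read 30 min post-addition.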

[16] = qHTS assay to identify small molecule antagonists of the estrogen related receptor signaling pathway with the pleiotropic PPARgamma coactivator (PGC) cell viability counter screen (AID 1224822; note: series mostly up to about 46 µM)
Method in brief: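 17.5 h compound treatment of PGC/ERR cells at 37 C; readout CellTiter-Fluor fluorescence; run alongside the PGC/ERR antagonist screen to flag cytotoxic compounds.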

[17] = qHTS assay to identify small molecule agonists of the estrogen related receptor signaling pathway with the pleiotropic PPARgamma coactivator (PGC) (AID 1224823)
Method in brief: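 In this quantitative high-throughput screen, an 18 h, 37 C treatment of PGC/ERR cells with compounds in DMSO preceded a One-Glo luminescence read taken after 30 min at room temperature.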

[18] = qHTS assay to identify small molecule antagonists of the estrogen related receptor (ERR) signaling pathway - cell viability counter screen (AID 1224818); note: series mostly up to about 46 µM
Method in brief: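 Viability of ERR cells, CellTiter-Fluor fluorescence; 17.5 h compound exposure at 37 C, DMSO vehicle; 30 min reagent incubation at 37 C/5% CO2.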

| Compound | Potency [1] | Potency [2] | Potency [3] | Potency [4] | Potency [5] | Potency [6] | Potency [7] | Potency [8] | Potency [9] | Potency [10] | Potency [11] | Potency [12] | Potency [13] | Potency [14] | outcome [15] | Potency [16] | outcome [17] | Potency [18] |
| --- | --- | --- | --- | --- | --- | --- | --- | --- | --- | --- | --- | --- | --- | --- | --- | --- | --- | --- |
| CCCCNS(=O)(=O)c1ccccc1 | inactive | inactive | inactive | inactive | inactive | inactive | inactive | inactive | inactive | inactive |  |  |  |  |  |  |  |  |
| CC(=O)c1ccccn1 | inactive | inactive | inactive | inactive | inactive | inactive | inactive | inactive | inactive | inactive | inactive | inactive |  |  |  |  |  |  |
| CC(=O)C1(C)CC2=C(CCCC2(C)C)CC1C (stereo not drawn) | inactive | inactive | inactive | inactive | inactive | inactive | inactive | inactive | inactive | inactive | inactive | inactive | inactive | inactive |  |  |  |  |
| Cn1cnc([N+](=O)[O-])c1Sc1ncnc2nc[nH]c12 | inactive | inactive | inactive | 48.3 µM (active) and inactive | inactive |  | inactive | 6.82 µM (active) |  | inactive | 4.83 µM (active) and 11.9 µM (active) |  | inactive | 24.2 µM (active) and inactive | inactive | inactive | inactive |  |
| c1ccc2cc(Nc3ccc(Nc4ccc5ccccc5c4)cc3)ccc2c1 | inactive | inactive | inactive | inactive | inactive | inactive | inactive | inactive | inactive | inactive | inactive |  | inactive | inactive |  |  |  |  |
| c1ccncc1 | inactive | inactive | inactive | inactive | inactive | inactive | inactive | inactive | inactive | inactive | inactive |  |  |  |  |  |  |  |
| CCC(C)CO (stereo not drawn) | inactive | inactive | inactive | inactive | inactive | inactive | inactive | inactive | inactive | inactive | inactive |  | inactive | inactive |  |  |  |  |
| Cc1ccc2c(n1)Oc1ccc(C(C)C(=O)OCC(=O)N(C)C)cc1C2 (stereo not drawn) | inactive | inactive | inactive | inactive | 10.6 µM (active) and 8.41 µM (active) | inactive | 17.4 µM (active) and 15.5 µM (active) | inactive | inactive | inactive | inactive | 11.9 µM (active) | inactive | inactive |  |  |  |  |
| CC(=O)CC/C=C(\C)CCC=C(C)C | inactive | inactive | inactive |  |  | inactive | inactive | inactive | inactive | inactive | inactive | inactive |  |  |  |  |  |  |
| CC(C)Oc1ccc2c(=O)c(-c3ccccc3)coc2c1 | inactive | inactive | inactive | inactive | 335 nM (active) | inactive | 1.38 µM (active) and 1.55 µM (active) | inactive | inactive | inactive | inactive | 1.5 µM (active) and 2.11 µM (active) | inactive | 2.66 µM (active) and 2.98 µM (active) |  |  |  |  |
| c1ccc(Nc2ccccc2)cc1 | inactive | inactive | inactive | inactive | inactive | 48.5 µM (active) and inactive |  | inactive | inactive | inactive | inactive | inactive | inactive | inactive |  |  |  |  |
| CN1C(C(=O)Nc2ccccn2)=C(O)c2ccccc2S1(=O)=O | inactive | inactive | inactive | inactive | inactive | inactive |  | inactive | inactive | inactive | inactive |  |  |  |  | inactive |  | inactive |
| C[Si](C)(C)O[Si](C)(C)C | inactive | inactive | inactive | inactive | inactive | inactive | inactive | inactive | inactive | inactive |  |  |  |  |  |  |  |  |
| O=C(OCc1ccccc1)c1ccccc1O | inactive | inactive | inactive | inactive | 9620 nM (active) | inactive | 17.7 µM (active) and 12.6 µM (active) | inactive | inactive | inactive |  |  |  |  |  |  |  |  |
| CC(C)=CCCC(C)CCO (stereo not drawn) | inactive | inactive | inactive | inactive | inactive | inactive | inactive | inactive | inactive | inactive |  |  |  |  |  |  |  |  |
| Cc1ncc[nH]1 | inactive | inactive | inactive | inactive | inactive | inactive | inactive | inactive | inactive | inactive |  |  |  |  |  |  |  |  |
| COc1ccc(C(=O)CC(=O)c2ccc(C(C)(C)C)cc2)cc1 | inactive | inactive | inactive | inactive | 58.7 µM (active) and inactive | inactive | 13.6 µM (active) and inactive | inactive | inactive | inactive | inactive |  |  |  |  |  |  |  |
| CCCCOCCOCCOCCO | inactive | inactive | inactive | inactive |  | inactive | inactive | inactive | inactive | inactive | inactive | inactive | inactive | inactive |  |  |  |  |
| Clc1nc(Cl)c(Cl)c(Cl)c1Cl | inactive | inactive |  | inactive | inactive | inactive | inactive | inactive | inactive | inactive | inactive | inactive | inactive | inactive |  |  |  |  |
| O=C=Nc1ccc(Cc2ccc(N=C=O)cc2)cc1 | inactive | inactive |  | inactive | inactive | inactive | inactive | inactive | inactive | inactive |  |  | inactive | inactive |  |  |  |  |
